Measured values reported in the supplement of paper PMC11219838.

Tested on: Caenorhabditis elegans dauer (daf-2(e1370))
Assay: proportion of mobile C. elegans dauer larvae relative to DMSO control (fraction of DMSO control); higher = more viable, less nematicidal, active = 0.63 or less; extreme values may be limits of the assay
Details: 60 µM; 5 days; temperature: 20 °C
Method: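 DODA library (846 commercial 1,3,4- and 1,2,4-oxadiazole compounds plus commercial nematicide controls) screened at a single dose of 60 µM (0.6% DMSO) in 96-well plates, two biological replicates. Read-outs: C. elegans N2 L1 survival/reproduction score at day 6, 20 °C (0: 0-10 worms, 1: 11-20, 2: 21-50, 3: >50, 4: overgrown/starved). C. elegans daf-2 dauer, D. dipsaci and M. hapla J2 mobility at day 5, 20 °C, and P. penetrans mobility at day 5, 20 °C, each relative to DMSO controls. M. hapla egg hatching at day 12, 25 °C, relative to the mean of 8 DMSO wells on the same plate.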

SMILES	proportion of mobile C. elegans dauer larvae
CC(C)NC(=O)N1CC(=O)N(c2cc(Cl)cc(Cl)c2)C1=O [iprodione]	1 (inactive)
CC[C@H](C)[C@H]1O[C@]2(C=C[C@@H]1C)C[C@@H]1C[C@@H](C/C=C(\C)[C@@H](O[C@H]3C[C@H](OC)[C@@H](O[C@H]4C[C@H](OC)[C@@H](O)[C@H](C)O4)[C@H](C)O3)[C@@H](C)/C=C/C=C3\CO[C@@H]4[C@H](O)C(C)=C[C@@H](C(=O)O1)[C@]34O)O2.CO[C@H]1C[C@H](O[C@H]2[C@H](C)O[C@@H](O[C@@H]3/C(C)=C/C[C@@H]4C[C@@H](C[C@]5(C=C[C@H](C)[C@@H](C(C)C)O5)O4)OC(=O)[C@@H]4C=C(C)[C@@H](O)[C@H]5OC/C(=C\C=C\[C@@H]3C)[C@]54O)C[C@@H]2OC)O[C@@H](C)[C@@H]1O [abamectin]	0.242 (active)
CNC(=O)O/N=C(\SC)C(=O)N(C)C [oxamyl]	1 (inactive)
O=C(NCCc1ncc(C(F)(F)F)cc1Cl)c1ccccc1C(F)(F)F [fluopyram]	0 (active)
